The sample as a whole holds a higher share of hits than the screen did.
Tg IFNy HTS = T. gondii growth inhibition with IFN-gamma, primary screen, cell-based. Toxoplasma gondii growth in IFN-gamma-treated host cells; stronger effect = lower value. activity change, negative = inhibition, % (test concentration not listed). actives 3.8% (n = 69,000); in the data active means activity change below about -70%, passing the limit was not always enough;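 further: host cells are HeLa cells infected with Toxoplasma gondii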
Active calls of the source: *; i = inactive; ! = not confirmed by another sample.

SMILES	Tg IFNy HTS
Cc1cc(Cc2c(F)cccc2F)cc(C2CCN(C(=O)CC3CCCCO3)CC2)n1 (centres undefined)	-20
CN(C)S(=O)(=O)Oc1ccc(-c2noc(-c3ccc(OC(F)(F)F)cc3)n2)cc1	9
O=C(NCCCn1cccn1)C1=NN(C2CCS(=O)(=O)C2)C(=O)CC1 (centres undefined)	-2
CC(C)(C)NS(=O)(=O)c1ccc2[nH]c(=O)ccc2c1	i
Cc1ccccc1NC(=O)CNC(=O)CCCn1cnc2ccccc2c1=O	-1
CCCNC(=O)c1ccc(-c2nc(CN3CCc4ccccc43)c(C)o2)cc1	4
CCOCc1ncn2c1CN(C(=O)Nc1ccccc1)CC2	10
COCCCNC(=O)Cn1ncc2c(N3CCCCC3)ncnc21	86
Fc1ccccc1C1c2[nH]c3ccccc3c2CCN1Cc1cnc(N2CCOCC2)s1 (centres undefined)	12
CCC1=NOC(CNC(=O)C2(Oc3ccc(Cl)cc3)CCNCC2)C1 (centres undefined)	-9
CCN1C(=O)CCc2cc(NS(=O)(=O)c3ccc(Cl)c(Cl)c3)ccc21	-100*
COc1cc(OC)cc(C(=O)N2CCC3(CC2)Nc2ccc(C)c(C)c2-n2cccc23)c1	19
Fc1ccc(-c2nnc(-c3nc(NC4CCCCC4)c4ccccc4n3)o2)cc1	-104*
CN1CCC2(CCN(C(=O)c3ccccc3-c3ncn[nH]3)CC2)C1	-52
Cc1ccc(S(=O)(=O)N2CCC3(CC2)Nc2ccccc2-n2cccc23)cc1C	21
CC(C)c1ccc2c(c1)CCC1C(C)(CNC(=O)NC(C)(C)C)CCCC21C (centres undefined)	-104*
COc1cccc(CN2CCCC(O)(CNCC(F)F)C2=O)c1OC (centres undefined)	-2
O=C1Cc2c([nH]c3ccc(Br)cc23)-c2ccccc2N1	3
Cc1cc(-c2ccc3c(c2)OCO3)cnc1N	52
CC1(C)CCC(CN2CCN(c3ccc(C(=O)NS(=O)(=O)c4ccc(NCC5CCOCC5)c([N+](=O)[O-])c4)c(Oc4cnc5[nH]ccc5c4)c3)CC2)=C(c2ccc(Cl)cc2)C1	-80*
Cc1ccn2c(C(=O)N3C[C@@H]4C5CCC(CC5)[C@@H]4C3)c(C)nc2c1	3
O=C(c1cccnc1)N1CCC2(CCN(C(=O)C3CCOCC3)CC2)C1	3
COC(=O)C1=C(C)NC(C)=C(C(=O)OCC(C)C)C1c1ccccc1[N+](=O)[O-] (centres undefined)	17
CN1C(=O)N(CCc2ccccc2)C(=O)C12CCN(Cc1ccc(-c3ccccc3Cl)o1)CC2	3
O=C(Nc1ccc(S(=O)(=O)Nc2ccccn2)cc1)c1ccc(Cl)c(Cl)c1	-3
SMILES	Tg IFNy HTS
CCOC(=O)c1cc(C#N)c(Sc2nnc(SC)s2)nc1C(F)(F)F	-32
Cc1cccc(CN2CCCC3(CCN(S(=O)(=O)c4ccc(F)cc4)C3)C2)n1 (centres undefined)	-9
CNC(=O)c1cc(Oc2ccc(NC(=O)Nc3ccc(Cl)c(C(F)(F)F)c3)c(F)c2)ccn1	-81*
CC(=O)O[C@]1(C(C)=O)CC[C@H]2[C@@H]3C=C(C)C4=CC(=O)CC[C@@H]4[C@H]3CC[C@@]21C	-21
O=C(Nc1ccccc1)[C@@H]1CCS(=O)(=O)[C@H]2CN(Cc3ccc(F)cc3)C[C@@H]12	-6
CN(C)S(=O)(=O)CCNC(=O)C(=O)N1CCc2ccccc21	-1
Cc1nnsc1C(=O)Nc1ccc(C(=O)OC2CCCC2)cc1	79
CC1(C)CC(=O)c2c(C(F)(F)F)nn(-c3ccc(C(N)=O)c(NC4CCC(O)CC4)c3)c2C1 (centres undefined)	-77*
Cc1cnc(NCc2ccc(C(=O)N3CCCC3)cc2)nc1N(C)C	-9
COc1ccccc1CC(=O)N1CCC(c2nc(C(=O)N3CCCC3)c(C)o2)CC1	-9
O=C(Nc1ccccc1SCc1cccc(C(F)(F)F)c1)c1c(F)cccc1Cl	-35
CC[C@H](C)[C@@H]([C@@H](CC(=O)N1CCC[C@H]1[C@H](OC)[C@@H](C)C(=O)N[C@@H](Cc1ccccc1)c1nccs1)OC)N(C)C(=O)[C@@H](NC(=O)[C@H](C(C)C)N(C)C)C(C)C	-84*
CCc1ncc(C(=O)N(CC)Cc2nc(-c3cccc(C)c3)no2)cn1	-8
OCc1ccc(-c2nccn2C[C@H]2CCc3ccccc3O2)o1	13
CC(C)NC(=O)CC1CC2(CCN(S(=O)(=O)C3CC3)CC2)Oc2ccccc21 (centres undefined)	1
O=C(CCNC(=O)c1cc(C2CC2)[nH]n1)Nc1nccs1	-8
Cc1noc(C)c1NC(=O)Nc1ccc2c(c1)C(=O)N([C@H](C)CO)C[C@H](C)[C@H](CN(C)S(=O)(=O)c1cccs1)OCCCC[C@@H](C)O2	43
CC1CCN(S(=O)(=O)c2ccc3c(c2)CCC(=O)N3CC(=O)Nc2ccc(F)c(F)c2)CC1	-13
FC(F)(F)c1cc(C#CCN2CCOCC2)cc(C(F)(F)F)c1	10
C#C[C@]1(O)CCC2C3CCc4cc(OC)ccc4C3CC[C@@]21C (some centres undefined)	5
Cc1cc(C)c(C(=O)NCCCc2nc3ccccc3n2C)c(=O)[nH]1	-17
COC(=O)c1sccc1S(=O)(=O)N1CCCC2(CC1)CN(C)C(=O)O2 (centres undefined)	5
Cc1cc(C2CCCCC2)n(O)c(=O)c1	-82*!
Cc1ccc(Nc2nc(C(=O)NC3CCCCCC3)nc3ccccc23)cc1	-75*
O=c1cc(CN2CCCC2)nc2n1CCCNC2	-4
C[C@@H]1CCCCO[C@@H](CN(C)S(=O)(=O)c2ccccc2)[C@H](C)CN([C@@H](C)CO)C(=O)c2cc(NC(=O)Nc3ccc4c(c3)OCO4)ccc2O1	121
Nc1nccc2c1ncn2[C@@H]1C=C(CO)[C@@H](O)[C@H]1O	-78*

Screening results: PubChem, Broad Institute
